# According to PubChem BioAssay AID485270 (The Scripps Research Institute Molecular Screening Center, 2010):
# Several values for one entry are separate records, joined by “and”; a condition that tells them apart may be missing. Equal entries are not always repeated. Screen size: about 330,000 compounds; about 5,800 (1.8%) were called active. Many of the other results were omitted from the sample, so actives are more common in it than they were. Values without a mark were called inactive. Cut-off read from the data, not from the text of the source: active = inhibition mostly above about 38% (no sharp cut-off); inactive = mostly below about 40%.
# Molecular target: Orexin/Hypocretin receptor type 1 (Homo sapiens) (UniProt O43613)
# Sequence (O43613 whole entry, looked up): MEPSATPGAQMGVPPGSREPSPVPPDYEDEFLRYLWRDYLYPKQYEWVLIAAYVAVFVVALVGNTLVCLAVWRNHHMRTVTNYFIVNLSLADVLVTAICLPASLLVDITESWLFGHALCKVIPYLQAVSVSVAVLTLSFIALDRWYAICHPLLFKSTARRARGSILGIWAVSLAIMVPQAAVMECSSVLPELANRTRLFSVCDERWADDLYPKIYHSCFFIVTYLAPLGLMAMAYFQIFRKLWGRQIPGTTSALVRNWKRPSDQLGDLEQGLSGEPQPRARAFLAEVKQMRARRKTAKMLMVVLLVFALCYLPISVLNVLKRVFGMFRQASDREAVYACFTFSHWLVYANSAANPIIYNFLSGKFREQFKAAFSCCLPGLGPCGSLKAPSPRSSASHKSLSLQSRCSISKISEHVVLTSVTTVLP
# Test: antagonists of human orexin 1 receptor (OX1R) (AID 485270);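 note: 0% = agonist challenge alone and 100% = reference antagonist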
# Settings: OX1R-expressing cells, FRET antagonist read-out; at 6.6 µM; stronger effect = higher value
row,SMILES,inhibition
1,CC(Oc1ccc2c(-c3ccccc3)cc(=O)oc2c1)C(=O)NC(Cc1c[nH]c2ccccc12)C(=O)O (configuration not stated),12.5%
2,Cc1cc(NC(=O)CSc2nnc(-c3ccco3)n2N)no1,9.57%
3,CC(=O)NC(CC(=O)Nc1ccc(S(=O)(=O)N2CCOCC2)cc1)c1ccccc1 (configuration not stated),6.07%
4,CN(C(=O)CSc1nnc(-c2c[nH]c3ccccc23)o1)C1CCS(=O)(=O)C1 (configuration not stated),16.6%
5,COc1ccc(-c2nnc(NC(=O)CS(=O)(=O)c3ccc(Cl)cc3)o2)c(OC)c1,47.9% (active)
6,O=C(O)C1CCCCC1C(=O)N1CCN(S(=O)(=O)c2ccc(F)cc2)CC1 (configuration not stated),7.06%
7,Cc1noc(C)c1C(=O)OC(C)C(=O)Nc1ccc2c(c1)OCO2 (configuration not stated),6.68%
8,Cc1cccc(-c2nc3ccc(C(=O)NCCN4CCN(C)CC4)cc3nc2-c2cccc(C)c2)c1,17.7%
9,Cc1cccc(NC(=O)C2CCCN(C(=O)Nc3ccc(F)cc3)C2)c1C (configuration not stated),21.2%
10,O=C(Cc1c(F)cccc1Cl)Nc1ccc(-n2cnnn2)cc1,3.25%
11,CCOC(=O)[C@H]1[C@H]2COc3cc(OC)ccc3[C@@H]2N2C(=O)CN(Cc3ccc(Cl)cc3)C(=O)[C@@]12C,7.39%
12,O=C(NCc1ccc2c(c1)OCO2)c1c(-c2ccsc2)sc2ccccc12,35.8%
13,COc1ccc(NS(=O)(=O)c2ccc(C(=O)Nc3c(C)n(C)n(-c4ccccc4)c3=O)cc2)cc1,8.89%
14,O=C(Nc1ccc2ccccc2c1)Nc1ccc2snnc2c1,60.2% (active)
15,O=C1C=CN2CCCC2CC1 (configuration not stated),13.3%
16,O=C(CCN1CCCCC1)N=Nc1c(O)[nH]c2ccccc12,22.5%
17,COc1ccc(-c2noc(-c3cccc(OC)c3OC)n2)cc1OC,45.8% (active)
18,COc1cnn(-c2ccc([N+](=O)[O-])cc2)c(=O)c1Cl,49.7% (active)
19,COc1cccc(CC2(CO)CCCN(CC3=Cc4cc(OC)ccc4OC3)C2)c1 (configuration not stated),25.7%

row,SMILES,inhibition
1,O=[N+]([O-])c1ncc(Br)cc1Nc1ccccc1,54.1% (active)
2,c1csc(-c2cn3c(n2)SCC3)c1,2.55%
3,COc1cc2ccccc2cc1C(=O)Nc1ccc(N2CCOCC2)cc1,63.5% (active)
4,COc1ccc(N(C)C(=O)CCS(=O)(=O)c2cccc3nsnc23)cc1,128% (active)
5,Cc1[nH]n(-c2ccccc2)c(=O)c1/C=N/NC(=O)c1ccoc1C,17.4%
6,Cc1ccc2c(c1)NC(=O)[C@@]1(C)[C@@H](c3ccccc3)[C@H]3COc4ccc(Cl)cc4[C@@H]3N1C2=O,27.8%
7,Cc1ccc(S(=O)(=O)N2CCCC(C(=O)N3CCN(C)CC3)C2)cc1 (configuration not stated),16.7%
8,Cc1ccc(S(=O)(=O)NCC(C)NS(C)(=O)=O)cc1 (configuration not stated),4.32%
9,CC(C)OC(=O)c1cc(NC(=O)C2C3CCC(O3)C2C(=O)O)cc(C(=O)OC(C)C)c1 (configuration not stated),8.17%
10,Cc1c(Cl)cnc(NC(=O)COC(=O)C2CCCC2)c1Cl,2.82%
11,CCc1ccc(C2C(C#N)=C(N)Oc3n[nH]c(CC(=O)OC)c32)cc1 (configuration not stated),1.71%
12,COc1ccc(Cc2nnc(SCC(=O)Nc3ccc(C)c(Cl)c3)[nH]c2=O)cc1,27%
13,CCCC(=O)Nc1ccc2c(c1)nc(CCNC(=O)c1ccco1)n2C,7.62%
14,COc1ccccc1N1CC(C(=O)Nc2ccc(S(=O)(=O)N3CCOCC3)cc2)CC1=O (configuration not stated),91.1% (active)
15,C=CCC[C@@H](Cc1ccc(F)cc1)C(=O)O[C@H](CNC(=O)[C@H](CC=C)CC(=O)N(CCO)Cc1ccccc1)c1ccccc1,13.9%
16,CNC(=O)CN1C(=O)NC(c2ccccc2)(c2ccccc2)C1=O,27%
17,COc1ccc(OC)c2sc(NC(=O)C3COc4ccccc4O3)nc12 (configuration not stated),14.5%
18,CCc1ccc(CN(C)C(=O)CCc2nnc(-c3ccc(-c4ccccc4)cc3)o2)nc1,3.52%
19,Cc1ccc(C(=O)C[n+]2cc(-c3ccccc3)n3c2CCCCC3)cc1,9.82% and 16.5%

row,SMILES,inhibition
1,O=[n+]1c2c(n([O-])c3cc(Br)ccc31)CCC2,66% (active)
2,COc1cc(C(=O)NCC(=O)N2CC=C(c3ccccc3)CC2)cc(OC)c1OC,13.7%
3,CC(=O)Nc1ccc(NC(=O)COC(=O)C2CCC(C(C)(C)C)CC2)cc1 (configuration not stated),7.49%
4,CN(CCC1CCOCC1)Cc1cn[nH]c1-c1ccc(-c2ccccc2)cc1,7.23%
5,COc1ccc(C(=O)NCC(=O)N/N=C/c2ccc([N+](=O)[O-])o2)cc1OC,40%
6,CN(CC(=O)NCCc1ccc(S(N)(=O)=O)cc1)CC(=O)Nc1ccc(F)c(F)c1F,-2.07%
7,Cc1ccc(NC(=O)C2CC2)cc1S(=O)(=O)N1CCOCC1,5.49%
8,CCOC(=O)CSc1nc(C)cc2c1C(=O)OC2,5.73%
9,COc1cc(/C=N\Nc2nc(-c3cccs3)c(NC(C)=O)s2)ccc1O,8.13%
10,Cc1cccc(-c2nnc(SCC(=O)O)n2Cc2ccccc2)c1,-2.09%
11,CCC(=O)OCCNc1nc(-c2ccccc2)nc2ccccc12,48.8% (active)
12,C#CCOCCOCCOCCNc1nc(N2CCN(C(=O)[C@H](CCCN=C(N)N)n3cc(C(N)[C@@H](C)CC)nn3)CC2)nc(N2CCN(C(=O)[C@H](CO)n3cc([C@@H](N)C(C)C)nn3)CC2)n1 (some centres not stated),1.49%
13,COc1ccc(C(=O)OCC(=O)Nc2ccc3[nH]c(=O)[nH]c3c2)c(OC)c1OC,18%
14,C[C@@H]1CN([C@H](C)CO)C(=O)c2cc(NC(=O)NC3CCCCC3)ccc2O[C@H]1CN(C)S(C)(=O)=O,0.78%
15,CCN(C(=O)COC(=O)c1ccccc1O)c1cccc2ccccc12,4.23%
16,Cc1ccc2nc3c(cc(C(=O)NCCc4ccccc4)c(=N)n3CC3CCCO3)c(=O)n2c1 (configuration not stated),57.5% (active)
17,O=C1[C@@H](c2ccccc2)[C@@H](c2ccccc2)N1c1cccnc1,26%
18,CN(C)/C=C(/C(=O)c1ccc(Cl)c(Cl)c1)c1nnnn1-c1ccccc1,4.6%
19,Cc1ccc(C(=O)c2c(NC(=O)c3ccccc3)sc(C)c2C)cc1,21.9%
